From PubChem BioAssay AID1910 (Broad Institute, 2009) come the findings set out here.

Each structure is given as a SMILES string. The campaign covered roughly 300,000 compounds. About 950 (0.32%) were called active. This is one part of a sample in which actives are shown more often than they occur.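 The calls were made as follows: active = mean activation of at least 10% of the iron chelator positive control signal, with at least half of replicates also reaching 10%; inconclusive = mean and replicate majority disagree about reaching 10%; inactive = mean and most replicates under 10%.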

A short description of the test: hypoxia response element reporter activation – cell-based, U2OS HRE-luciferase, luminescence, primary screen (AID 1910). The conditions noted are these: stronger effect = higher value, screened at 7.5 µM (by protocol), normalized: DMSO 0%, desferrioxamine 100%.
For `Cc1ccc(C(C)NC(=O)Cn2nc(C)c([N+](=O)[O-])c2C)cc1` (stereo not given), the activation is -0.456% (inactive). Consider `COc1ccccc1CCNC(=O)C(=O)NCCC1CCCCN1S(=O)(=O)c1cccs1` (stereo not given), for which the activation is 0.0341% (inactive). For `CCN(CC)c1ccc(/C=N/NC(=O)CNC(=O)c2cccnc2)cc1`, the activation was -0.424% (inactive).

As for `CCCCn1c(N)c(N(CCOC)C(=O)COc2c(C)cccc2C)c(=O)[nH]c1=O`, the activation was -0.338% (inactive). Regarding `CCCCCN(C(=O)CCC(=O)OCC(=O)NC1CCC(C)CC1)c1c(N)n(CCCC)c(=O)[nH]c1=O` (stereo not given), the activation was 0.288% (inactive). Regarding `CCN1CCN(C(c2cccnc2)c2cc(Cl)c3cccnc3c2O)CC1` (stereo not given), the activation is 1.75% (inactive). Take `Cc1ccc(SCC(=O)Nc2nncs2)cc1`: the activation was -0.275% (inactive).

Regarding `CCN1/C(=C\c2ccc3ccccc3[n+]2CC)Sc2cc(C)ccc21`, the activation is 16.3% (active).

As to `N#CCCN(C(=O)COC(=O)C1CCN(c2ccc(C(F)(F)F)cn2)CC1)c1ccc(F)cc1`, the activation was 0.186% (inactive). For the compound `O=S(=O)(NCCCc1ccccc1)c1ccc(Br)cc1`, the activation was -0.382% (inactive). Next, `Nc1nc(NCCCN2CCOCC2)nc(Nc2ccccc2)c1[N+](=O)[O-]`: -0.302% (inactive); `COC(=O)C1CCN(C(=O)NC2CC(=O)N(c3ccc4c(c3)OCCO4)C2)CC1` (stereo not given): 2.77% (inactive).

Regarding `COc1ccc(-n2c(-c3ccc(OC)c(OC)c3)n[nH]c2=S)cc1`, the activation was 1.1% (inactive).

On to `O=[N+]([O-])c1ccc(O)c(/C=N/Nc2ccccc2[N+](=O)[O-])c1`, for which the activation was 1.42% (inactive). `O=C(NCCCN1CCOCC1)c1cc(-c2cccc(O)c2)on1`: the activation is -0.131% (inactive).

`CC1CN/C(=C\C(=O)c2ccc(Br)cc2)C(=O)N1` (stereo not given): the activation is 71.1% (active). On to `COc1ccc(-n2c(C)csc2=S)cc1`, for which the activation is 14.5% (active). Next, `Oc1ccc(/C=N/Nc2ccc(C(F)(F)F)cn2)cc1O`: 2.36% (inactive); `Oc1ccc(/C=N/NC2=NCCCCC2)c(O)c1`: 1.31% (inactive).

For the compound `CN(Cc1cnccn1)C(=O)c1cc(COc2cccc(C(F)(F)F)c2)on1`, the activation was -2.19% (inactive). Next, `CC(C)N(c1ccccc1)c1ncnc(NCCC(=O)O)c1[N+](=O)[O-]`: 173% (active); `COc1cc(OC)nc(S(C)(=O)=O)n1`: 0.158% (inactive).

Regarding `c1ccc(NCc2cccc3ccccc23)nc1`, the activation is -34.2% (inactive).

As to `COc1ccc(NC(=O)NCCN2CCN(c3ccc(C)cc3)CC2)c(Cl)c1`, the activation is 2.29% (inactive). Next, `COc1ccc(O)c(/C=N/N=C/c2cccc([N+](=O)[O-])c2)c1`: -2.34% (inactive); `O=C(CCNC(=O)c1ccc(Br)cc1)NCCCc1ccccc1`: 0.558% (inactive); `Cc1ccc(Nc2c3c(nc4ccccc24)CCC3)cc1`: 97.4% (active). For the compound `COc1ccc(CCNC(=O)CSc2nnc3ccc(-c4ccncc4)nn23)cc1`, the activation is -0.329% (inactive). Turning to `Cc1ccc2nnn(Cc3cccc(C(C)(C)C)c3O)c2c1`, the activation was -0.574% (inactive). Consider `Cc1ccc(C(=O)O)cc1NC(=O)c1ccc(Cn2nc(C)c(Cl)c2C)o1`, for which the activation was -0.0752% (inactive). Next, `CC(OC(=O)CCCc1c[nH]c2ccccc12)C(=O)Nc1ccc(S(N)(=O)=O)cc1` (stereo not given): 0.134% (inactive); `Cc1ccc(/C=N/NC(=O)CSc2ccccn2)o1`: -0.331% (inactive); `Cc1cc(Nc2ccc(Cl)cc2)nc(N2CCOCC2)n1`: 0.664% (inactive). Next, `CCOC(=O)c1cc(C(C)C)sc1NC(=O)COC(=O)c1nccnc1N`: -0.0851% (inactive). In the case of `COc1cc(CN2CCC(C(N)=O)CC2)ccc1OCc1ccccc1`, the activation was 5.51% (inactive). For `Cc1cc(C)nc(-n2ncc3c2CC(c2ccc(C(C)C)cc2)CC3=O)n1` (stereo not given), the activation is 0.0559% (inactive). For `CN1CCN(c2ccc(S(=O)(=O)N3CCOCC3)cc2NC(=O)CCc2ccccc2)CC1`, the activation is 0.124% (inactive). In the case of `COc1ccc(C(=O)N2CCC(C(=O)Nc3ccc(C)cc3)CC2)cc1`, the activation was 0.165% (inactive).

In the case of `O=C(Nc1ncccc1O)c1ccc(S(=O)(=O)N2CCCCCC2)cc1`, the activation was 3.25% (inactive). Next, `CC(C)(C)c1ccc(C(=O)N2CCC(C(=O)N3CCCCC3)CC2)cc1`: -0.293% (inactive).

As for `Cc1ccc(OCCCCc2c(C)n[nH]c2C)cc1`, the activation is 0.618% (inactive). Consider `O=C(COc1coc(CN2CCN(c3ccccc3)CC2)cc1=O)N1CCc2ccccc21`, for which the activation is 0.142% (inactive). Next, `O=C(CCCO)N/N=C/c1cc(Br)ccc1O`: -1.18% (inactive); `N#CCC(=O)N/N=C/c1ccc(SCC(=O)Nc2ccccc2)o1`: 105% (active); `Cc1nc(-c2ccccc2)sc1C1(C)CC(c2cccnc2)=NO1` (stereo not given): 5.85% (inactive). Regarding `O=C(NCc1ccc2c(c1)OCO2)c1c(O)nc2sccn2c1=O`, the activation is -0.288% (inactive). In the case of `COc1ccc(NC(=O)C(C)N2c3cccc4cccc(c34)S2(=O)=O)c(OC)c1` (stereo not given), the activation was 0.272% (inactive). Next, `COc1ccc(N(CC(=O)Nc2cc(OC)ccc2OC)S(=O)(=O)c2c(C)noc2C)cc1`: 10.1% (active); `CC(=O)Nc1ccc(S(=O)(=O)N2CCC(NC(=O)c3ccccc3)CC2)cc1`: -33.2% (inactive); `Oc1ccc(N=Nc2nccs2)c(O)c1`: -0.857% (inactive).

Regarding `COc1ccc(S(=O)(=O)NCC(c2ccc(C)cc2)N2CCN(C)CC2)cc1OC` (stereo not given), the activation was -0.0703% (inactive). Consider `Nc1nonc1-n1nnc(C(=O)N/N=C/c2cc(Br)ccc2O)c1CSC1=NCCS1`, for which the activation is 20.7% (active). As for `Cc1ccccc1N1CCN(Cc2nc(Cc3ccccc3F)no2)CC1`, the activation is 0.117% (inactive). In the case of `CCCN(CCC)C(=S)Nc1cc(C(=O)OC)ccc1C(=O)OC`, the activation was 166% (active). Regarding `Cc1cccc(C(=O)OC(C)CN2CCN(C)CC2)c1` (stereo not given), the activation is 3.11% (inactive). Take `COc1ccc(/C=C(\C#N)C(=O)OCC(=O)N(C)C2CCS(=O)(=O)C2)cc1` (stereo not given): the activation was -41.3% (inactive). As for `C/C(=N\NC(=O)Cc1ccc(Br)cc1)c1cccnc1`, the activation was 24.8% (active). With `Nc1nonc1-n1nnc(C(=O)N/N=C/c2ccccc2O)c1CN1CCCC1`, the activation was -0.146% (inactive). Regarding `Nc1ccc(C(=O)NCc2ccccc2)cc1`, the activation was -0.0134% (inactive). Take `O=C(COc1coc(CN2CCN(c3ccccc3F)CC2)cc1=O)N1CCc2ccccc21`: the activation was 0.2% (inactive). In the case of `CCOc1ccc(CCNC(=O)COC(=O)C2CCN(c3ccc(C(F)(F)F)cn3)CC2)cc1OCC`, the activation was 0.095% (inactive).

With `CCS(=O)(=O)Nc1cc(C(=O)OC)ccc1C(=O)OC`, the activation was -0.124% (inactive). Next, `Cc1ccccc1OCC(=O)Nc1ccc2c(c1)ncn2C`: 1.83% (inactive). Regarding `Cc1ccc(C(=O)Nc2nnc(C3=COCCO3)o2)cc1C`, the activation was 0.0306% (inactive). Turning to `O=C(CSCc1ccc(Br)cc1)Nc1ccc(S(=O)(=O)N2CCCCCC2)cc1`, the activation was -0.637% (inactive).

As for `NS(=O)(=O)c1cc(C(=O)OCC(=O)NNC(=O)c2ccccc2)ccc1Cl`, the activation was 0.0895% (inactive).

Turning to `Cc1ccc(OCc2cc(C(=O)N(C)CCc3ccccc3)no2)cc1C`, the activation was 4.07% (inactive). Consider `CCNS(=O)(=O)c1ccc(NC(=O)c2cncc(Br)c2)cc1`, for which the activation is 94.2% (active). As to `O=C(CCCCO)c1ccc(O)c(Cl)c1`, the activation was -0.731% (inactive).

Take `CCOc1nc(NCCN2CCOCC2)nc(Nc2ccc(C)cc2)n1`: the activation is 296% (active). `Cc1ccc(Cl)cc1NC(=O)c1ccccn1`: the activation was 1.23% (inactive).

For the compound `Cc1nc2nc3c(cn2n1)C(=O)CC(c1ccccc1)C3` (stereo not given), the activation was 842% (active).

Consider `O=C(CSc1nnc2c(n1)[nH]c1ccccc12)NC1CCCCC1`, for which the activation was 0.503% (inactive). Next, `Cc1c(Cl)c([N+](=O)[O-])nn1Cc1ccc(C(=O)N/N=C\c2cc(Cl)ccc2O)o1`: 49.6% (active); `Cc1nc(-c2ccc(F)cc2)c(CC(=O)Nc2cc(S(=O)(=O)N3CCCCC3)ccc2C)s1`: -0.206% (inactive); `COc1ccc2c(c1)CCNC2Cc1ccc(OC)c(O)c1` (stereo not given): 0.872% (inactive). On to `Cc1c(C(=O)Nc2ccccn2)oc2ccc(Br)cc12`, for which the activation is 2.61% (inactive).

As for `COc1ccc(C(=O)Nc2ccc(C(=O)NCC3CCCO3)cc2)c(OC)c1OC` (stereo not given), the activation was -3.72% (inactive). As to `CC(C)NC(=O)NC(=O)CSc1nnc(-c2ccccc2F)n1N`, the activation was 88% (active). For `Cc1ccccc1C(=O)N1CCC(C(=O)Oc2ccc(C#N)cc2)CC1`, the activation was -0.988% (inactive).

As to `O=C(Nc1cccc(F)c1)c1coc(=O)c(Br)c1`, the activation is 0.54% (inactive). On to `O=C(N[C@@H](Cc1ccccc1)C(=O)OCc1ccccc1)c1nc[nH]c1C(=O)NC1CCNCC1`, for which the activation is 1.06% (inactive). In the case of `CCc1cccc(C)c1NC(=O)COC(=O)CC1CCCC1`, the activation was -0.451% (inactive). Turning to `Cc1c(Cl)c([N+](=O)[O-])nn1CCCC(=O)Nc1cc(Cl)ccc1Cl`, the activation is -0.466% (inactive). On to `CS(=O)(=O)n1nc(-c2ccccc2)nc1NCc1ccco1`, for which the activation was 16.1% (active). Next, `Cc1cc(N2CCN(c3ccccc3)CC2)nc(N2CCOCC2)n1`: -0.818% (inactive). Take `COc1ccc(-c2cc(C(=O)NCCCn3ccnc3)no2)cc1`: the activation is 1.05% (inactive). For the compound `COc1ccc(NC(=O)CN(C)C(=O)c2n[nH]c3ccccc23)cc1`, the activation was 2.08% (inactive).

For the compound `CC1(C)CC(=O)C(C=NCCN2CCN(C(=S)Nc3cccc(Cl)c3)CC2)=C(O)C1`, the activation was 233% (active).

As to `CCN1CCN(C(=O)N(Cc2ccc(Cl)cc2)S(=O)(=O)c2ccc(C)cc2)CC1`, the activation was 1.75% (inactive). Next, `COc1ccccc1CCNS(=O)(=O)c1cc2c3c(c1)C(C)C(=O)N3CCC2` (stereo not given): 80.8% (active); `Cc1ccc2[nH]c3c(=O)n(CC(=O)NCCc4ccc(Cl)cc4)ncc3c2c1`: 0.0828% (inactive); `CCN(CC(=O)Nc1cc(Cl)ccc1C)C(=O)Cn1c(=O)cnc2ccccc21`: -0.594% (inactive). As for `O=C1NC(c2ccccc2)Oc2ccccc21` (stereo not given), the activation was -0.318% (inactive). As to `Cc1cc(NC(=O)CSC2=NS(=O)(=O)c3cc(Cl)ccc3N2)no1`, the activation was 1.88% (inactive).
